Inconclusive results are not listed. The source made the active and inactive calls. Calls follow the shape of the dose curve; as a rule, active = well fitted inhibition curve with a large enough effect; inconclusive = small, poorly fitted or top-dose-only effect; inactive = flat fitted curve, though single readings scatter.
assay: qHTS profiling for inhibitors of Plasmodium falciparum proliferation (AID 504749);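 also: 0% = DMSO vehicle and full inhibition = artemisinin control; nearly all actives have a fitted effect of over 60% in size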; settings: P. falciparum in erythrocytes, SYBR Green DNA, 72 h; at 28.7 µM (top of the series); parasite line A
Procedure, shortened: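 P. falciparum-infected erythrocytes (0.3% parasitemia, 2.5% hematocrit) incubated with compound 72 h at 37 C, 5% CO2. Parasite DNA detected by SYBR Green after lysis, overnight at room temperature; normalised to 0.29 uM artemisinin and DMSO.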

Row | SMILES | activity, negative = inhibition
1 | c1ccc2c(c1)sc1ccccc12 | -4.2% (inactive)
2 | CCCC(C)(COC(N)=O)COC(N)=O | 5.3% (inactive)
3 | CCC1(c2ccccc2)C(=O)N(COC)C(=O)N(COC)C1=O | 4.41% (inactive)
4 | CCC(C)(C)c1ccc(O)cc1 | 2.92% (inactive)
5 | C=C(C)[C@H]1CN[C@H](C(=O)O)[C@H]1CC(=O)O | 3.91% (inactive)
6 | CN1CCC(O)(c2ccc(F)cc2)C(C(=O)c2ccc(F)cc2)C1 (centres undefined) | -7.61% (inactive)
7 | NNc1ccccc1 | 7.49% (inactive)
8 | O=C1Nc2ccc(Cl)cc2C(c2ccccc2)=NC1O (centres undefined) | -1.71% (inactive)
9 | COP(=S)(OC)Oc1ccc(SC)c(C)c1 | 8.16% (inactive)
10 | COP(=S)(OC)Oc1ccc(S(=O)(=O)N(C)C)cc1 | 14.2% (inactive)
11 | CCOC(=O)CC(SP(=S)(OC)OC)C(=O)OCC (centres undefined) | 10.2% (inactive)
12 | CCC1(CC)C(=O)C=CNC1=O | 10.7% (inactive)
13 | CC(C)(C)NCC(O)c1ccccc1Cl (centres undefined) | -1.78% (inactive)
14 | CN1C(=O)C(O)N=C(c2ccccc2)c2cc(Cl)ccc21 (centres undefined) | 4.85% (inactive)
15 | CN1C(=O)CC(=O)N(c2ccccc2)c2cc(Cl)ccc21 | 1.1% (inactive)
16 | C[C@]12CCC(=O)C=C1CC[C@@H]1[C@@H]2CC[C@]2(C)C(=O)CC[C@@H]12 | -9.45% (inactive)
17 | Nc1ccccc1C(=O)O | 15.6% (inactive)
18 | Cc1ncsc1CCCl | 12% (inactive)
19 | CCCCCCCCCC(=O)O[C@H]1CC[C@H]2[C@@H]3CCC4=CC(=O)CC[C@@H]4[C@H]3CC[C@]12C | 6.57% (inactive)
